This passage reports growth inhibition results from PubChem BioAssay (NCI).

About 79,000 compounds went through this panel and 15% of them were active in at least one assay; those are over-represented in the sample as a whole. Unmarked numbers belong to inactive results. The source made the active and inactive calls. Rule as the data show it: active = growth inhibition above about 70%; inactive = the rest.

The first assay is described as follows: NCI Yeast Anticancer Drug Screen. Data for the rad50 strain (AID 155).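 Also: 0% = growth of vehicle-only cultures of the same strain.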 Conditions: S. cerevisiae rad50 strain growth inhibition; at 50.0 µM; stronger effect = higher value. In outline:
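Genetically altered yeast (DNA repair pathway); compound treatment; growth inhibition vs vehicle ctrl.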
With `CN(C)NC(=S)Nc1ccccc1`, the growth inhibition was -5.05%.
Still for that read-out and setting: then `Cc1cc(S(=O)(=O)O)c(NC(=O)C(=O)C2C=CCS2(=O)=O)cc1Cl` (stereo not given), with -5.2%.
Regarding `COc1ccc(C(Nc2ccccn2)c2cc(C(C)(C)C)cc(C(C)(C)C)c2O)cc1` (stereo not given), the growth inhibition was 43.6%.
The same measure, in the same setting: as for `CCCCCCCCCCCCCCCCCCCCCCCCCCCCCCS(=O)(=O)Cl`, the figure is 14.7%; as for `Cc1ccc(S(=O)(=O)N2CCC[C@@H]2C(=O)O[C@@H]2CCC3CC=CC32)cc1` (stereo not given in full), 3.65%.
`COc1cccc(NC(=O)CC(=O)Nc2cccc(OC)c2)c1`: the growth inhibition was -5.05%.
On the same count and under the same terms, then `O=C(O)CC1OCC=C2C[N+]3([O-])CCC45c6ccccc6NC4C1C2CC53` (stereo not given), with -1.5%; and `COc1cc2c(cc1OC)-c1cc3cc(OC)c(OC)cc3c(C)[n+]1CC2` (tested in a mixture with another compound), with 6.25%.
For `CSCC[C@H](NC(C)=O)B1OCCO1`, the growth inhibition was 9.85%.
Same read-out and setting: then `CCN(CC)CC1CCCCN1` (stereo not given), with -10.1%.
As to `CC1(C)CCC(C)(C)c2cc(C(=O)O)ccc21`, the growth inhibition was 7.55%.
Still for that read-out and setting: then `COCC(C)OC(=O)c1ccccc1Cl` (stereo not given), with 7.65%; and `NNC(=O)CCC(=O)NC1C2CC3CC(C2)CC1C3` (stereo not given), with -23.6%; and `C#CCOC(=O)c1ccc(OC(C)=O)cc1`, with -3.45%.
As to `S=C=NCCCCCCCCCCCCN=C=S`, the growth inhibition was 94.4% (active).
`S=C(S)N1CCN(c2ccc(Cl)c(Cl)c2)CC1`: the growth inhibition is 4%.
Regarding `C/C(CC(=O)Nc1ccc([N+](=O)[O-])cc1)=N/N=C(N)N`, the growth inhibition is -4.25%.
On the same count and under the same terms, then `O=C1C(=O)c2ccccc2C(O)=C1c1ccc(Br)cc1`, with 8.85%; and `COC(=O)N/N=C(\C)C(CN1CCCCC1)C(C1=C(O)c2ccccc2OC1)c1ccccc1` (stereo not given), with 6.15%; and `CC(=O)Oc1c(C)cc2c(c1C)C(C)(C)CN2C(=O)C(C)(C)C`, with 16.9%.
Turning to `Cc1ccc2ccccc2[n+]1CC(=O)c1ccc2c(c1)OCO2`, the growth inhibition was -3%.
Still for that read-out and setting: then `O=C(CC(=O)N1CCOCC1)N1CCOCC1`, with 4.5%; and `CC/C(Cl)=N\OC(=O)Nc1ccc(C#N)cc1`, with -44.8%.
The same measure, in the same setting: then `COC(=O)c1cc(-c2ccc(F)cc2)[nH]c(=O)c1C#N`, with 6.3%; and `CCOC(=O)/C(C#N)=C/c1ccccc1OC`, with 35.6%; and `CC(=O)OC1CCC2(C)C3=C(C(=O)CC2C1(C)C)C1(C)CCC(C(C)CCCC(C)C)C1(C)CC3` (stereo not given), with 0.3%.
On the same count and under the same terms, then `COC(=O)NS(=O)(=O)CC(=O)c1ccccc1`, with 10.2%; and `Cc1cc(N2CCOCC2)nc2ccc(Cc3ccc4nc(N5CCOCC5)cc(C)c4c3)cc12`, with 13.5%; and `C=CCNC=O`, with 2.55%.
Take `O=C(OCC(OC(=O)c1ccccc1)C(OC(=O)c1ccccc1)C(COC(=O)c1ccccc1)OC(=O)c1ccccc1)c1ccccc1` (stereo not given): the growth inhibition is 67%.
Same read-out and setting: as for `CC1(C)COC(c2cc(Br)ccc2Br)=N1`, the figure is 4.9%.
Still for that read-out and setting: as for `N#CC12CCC(O)C(CC1)C2=O` (stereo not given), the figure is 20.2%; as for `CC(=O)CC(=O)OC1CC(C)CCC1C(C)C` (stereo not given), 12.2%.
Still for that read-out and setting: as for `COc1cc(OC)c2nc3ccccc3c(NCCC[N+](C)(C)[O-])c2c1[N+](=O)[O-]`, the figure is 7.65%.
As to `CC(C)=NNc1snnc1C(N)=O`, the growth inhibition is 13.2%.
Regarding `CCCCCCCCCCCCCCCC(=O)OCC1OC(n2cc(F)c(=O)[nH]c2=O)C(NC(=O)N(CCCl)N=O)C(O)C1O` (stereo not given), the growth inhibition was -16.1%.
Regarding `Cc1ccc(CCOC(=O)Nc2ccccc2)cc1`, the growth inhibition was -7.55%.
On to `NNC(=O)/C(=C/c1ccc(Cl)cc1Cl)NC(=O)c1ccccc1`, for which the growth inhibition was 45%.
On the same count and under the same terms, as for `CC1Cc2ccccc2C2=C3CC=CCC3C3C(=O)OC(=O)C3C21` (stereo not given), the figure is 11.4%; as for `O=C1NC(O)c2cccc([N+](=O)[O-])c2O1` (stereo not given), 19.4%.

The next assay in a line: NCI Yeast Anticancer Drug Screen. Data for the mec2-1 strain (AID 157). The settings on record: S. cerevisiae mec2-1 strain, at 50.0 µM, stronger effect = higher value. In outline: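 Cells of the genetically defined mec2-1 yeast strain are incubated with test compound. Inhibition of growth is calculated against vehicle-treated controls.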
With `CN(C)NC(=S)Nc1ccccc1`, the growth inhibition is -0.65%.
`Cc1cc(S(=O)(=O)O)c(NC(=O)C(=O)C2C=CCS2(=O)=O)cc1Cl` (stereo not given): the growth inhibition is -20.8%.
Turning to `COc1ccc(C(Nc2ccccn2)c2cc(C(C)(C)C)cc(C(C)(C)C)c2O)cc1` (stereo not given), the growth inhibition is -2.95%.
Consider `CCCCCCCCCCCCCCCCCCCCCCCCCCCCCCS(=O)(=O)Cl`, for which the growth inhibition was 28.1%.
Still for that read-out and setting: as for `Cc1ccc(S(=O)(=O)N2CCC[C@@H]2C(=O)O[C@@H]2CCC3CC=CC32)cc1` (stereo not given in full), the figure is -17.3%; as for `COc1cccc(NC(=O)CC(=O)Nc2cccc(OC)c2)c1`, 3.6%; as for `O=C(O)CC1OCC=C2C[N+]3([O-])CCC45c6ccccc6NC4C1C2CC53` (stereo not given), 19.7%.
Regarding `COc1cc2c(cc1OC)-c1cc3cc(OC)c(OC)cc3c(C)[n+]1CC2` (tested in a mixture with another compound), the growth inhibition is 0%.
As for `CSCC[C@H](NC(C)=O)B1OCCO1`, the growth inhibition is 21.4%.
For the compound `CCN(CC)CC1CCCCN1` (stereo not given), the growth inhibition was -15.7%.
For the compound `CC1(C)CCC(C)(C)c2cc(C(=O)O)ccc21`, the growth inhibition was 5.3%.
Still for that read-out and setting: then `COCC(C)OC(=O)c1ccccc1Cl` (stereo not given), with 10.3%.
On the same count and under the same terms, then `NNC(=O)CCC(=O)NC1C2CC3CC(C2)CC1C3` (stereo not given), with -15.4%; and `C#CCOC(=O)c1ccc(OC(C)=O)cc1`, with 1.45%.
Same read-out and setting: as for `S=C=NCCCCCCCCCCCCN=C=S`, the figure is 89.5% (active); as for `S=C(S)N1CCN(c2ccc(Cl)c(Cl)c2)CC1`, -1.65%; as for `C/C(CC(=O)Nc1ccc([N+](=O)[O-])cc1)=N/N=C(N)N`, -16%.
On to `O=C1C(=O)c2ccccc2C(O)=C1c1ccc(Br)cc1`, for which the growth inhibition is -9.5%.
The same measure, in the same setting: as for `COC(=O)N/N=C(\C)C(CN1CCCCC1)C(C1=C(O)c2ccccc2OC1)c1ccccc1` (stereo not given), the figure is 15.7%.
On the same count and under the same terms, as for `CC(=O)Oc1c(C)cc2c(c1C)C(C)(C)CN2C(=O)C(C)(C)C`, the figure is -20.2%; as for `Cc1ccc2ccccc2[n+]1CC(=O)c1ccc2c(c1)OCO2`, -23.2%.
On the same count and under the same terms, as for `O=C(CC(=O)N1CCOCC1)N1CCOCC1`, the figure is -14.8%; as for `CC/C(Cl)=N\OC(=O)Nc1ccc(C#N)cc1`, 4.9%; as for `COC(=O)c1cc(-c2ccc(F)cc2)[nH]c(=O)c1C#N`, -10.4%.
`CCOC(=O)/C(C#N)=C/c1ccccc1OC`: the growth inhibition is 38.9%.
On the same count and under the same terms, as for `CC(=O)OC1CCC2(C)C3=C(C(=O)CC2C1(C)C)C1(C)CCC(C(C)CCCC(C)C)C1(C)CC3` (stereo not given), the figure is 1.6%.
Same read-out and setting: then `COC(=O)NS(=O)(=O)CC(=O)c1ccccc1`, with -0.3%; and `Cc1cc(N2CCOCC2)nc2ccc(Cc3ccc4nc(N5CCOCC5)cc(C)c4c3)cc12`, with -10.2%; and `C=CCNC=O`, with 3.6%.
Still for that read-out and setting: as for `O=C(OCC(OC(=O)c1ccccc1)C(OC(=O)c1ccccc1)C(COC(=O)c1ccccc1)OC(=O)c1ccccc1)c1ccccc1` (stereo not given), the figure is 26.1%; as for `CC1(C)COC(c2cc(Br)ccc2Br)=N1`, -16.2%; as for `N#CC12CCC(O)C(CC1)C2=O` (stereo not given), 0.85%.
Regarding `CC(=O)CC(=O)OC1CC(C)CCC1C(C)C` (stereo not given), the growth inhibition was -24.4%.
Still for that read-out and setting: as for `COc1cc(OC)c2nc3ccccc3c(NCCC[N+](C)(C)[O-])c2c1[N+](=O)[O-]`, the figure is -33.6%; as for `CC(C)=NNc1snnc1C(N)=O`, 26.9%; as for `CCCCCCCCCCCCCCCC(=O)OCC1OC(n2cc(F)c(=O)[nH]c2=O)C(NC(=O)N(CCCl)N=O)C(O)C1O` (stereo not given), -31.8%.
`Cc1ccc(CCOC(=O)Nc2ccccc2)cc1`: the growth inhibition is 6.4%.
Same read-out and setting: then `NNC(=O)/C(=C/c1ccc(Cl)cc1Cl)NC(=O)c1ccccc1`, with 35.3%; and `CC1Cc2ccccc2C2=C3CC=CCC3C3C(=O)OC(=O)C3C21` (stereo not given), with 8.05%; and `O=C1NC(O)c2cccc([N+](=O)[O-])c2O1` (stereo not given), with 9.1%.
